Compounds without any hit were thinned out: in the full panel of roughly 79,000, 15% have a hit. A number with no mark means an inactive call. Activity calls are given as the source filed them. No stated cut-off is given here; in the data, active means growth inhibition above about 70%; inactive means the rest.

A short description of the assay: NCI Yeast Anticancer Drug Screen. Data for the mlh1 rad18 strain (AID 175). Particulars: S. cerevisiae mlh1 rad18 strain growth inhibition, hits give high values. As to the method: Growth inhibition of yeast strains with defined genetic alterations is measured as a screen for potential anti-cancer activity. Selected strains with alterations in DNA damage repair or cell cycle control were exposed to compounds and growth inhibition was measured relative to vehicle treated controls. The strain used in this assay is mlh1 rad18

Setting [1] is: at 5.0 µM (retest, dose inferred, filed as 0.5).
Where [2] appears, read: at 50.0 µM (retest, dose inferred, filed as 5.0).

Regarding `N#CCc1nc(Cl)cc(Cl)n1`, the growth inhibition was 3% under setting [1], 27% under setting [2] and 15.9% (at 50.0 µM).

`COc1cc(O)c2c(c1)C(O)C(O)CC1OC1C(=O)/C=C/CC(C)OC2=O` (configuration not stated): the growth inhibition reads like this: under setting [1], 81% (active); under setting [2], 98% (active); (at 50.0 µM) 92% (active).

Turning to `O=[N+]([O-])/C=C\c1csc2ccccc12`, the growth inhibition under setting [1] is 92% (active), the growth inhibition under setting [2] was 99% (active) and the growth inhibition (at 50.0 µM) was 99.3% (active).

As for `COc1ccc(Cc2c3ccccc3cc[n+]2C)cc1Oc1ccc(Cc2c3ccccc3cc[n+]2C)cc1`, the growth inhibition was -2% under setting [1], 96% (active) under setting [2] and 85.9% (active) (at 50.0 µM).

Take `CCOC(=O)c1[nH]c(Br)c(-c2ccc(OC)c(OC)c2)c1Br`: the growth inhibition under setting [1] is 8%, the growth inhibition under setting [2] was 97% (active) and the growth inhibition (at 50.0 µM) was 94.2% (active).

Regarding `C[Si](C)(C)CN1C(=O)c2ccccc2C1(O)c1ccccc1` (configuration not stated), the growth inhibition is, setting by setting: under setting [1], -1%; under setting [2], 69%; (at 50.0 µM) 71.2% (active).

Regarding `[C](#[C][Sn]([c]1ccccc1)([c]1ccccc1)[c]1ccccc1)[Sn]([c]1ccccc1)([c]1ccccc1)[c]1ccccc1`, the growth inhibition under setting [1] was 98% (active), the growth inhibition under setting [2] is 97% (active) and the growth inhibition (at 50.0 µM) was 96.9% (active).

Turning to `COc1ccc(C2=CCC3C4CC=C5CC(O)CCC5(C)C4CCC23C)s1` (configuration not stated), the growth inhibition by setting is: under setting [1], 19%; under setting [2], 75% (active); (at 50.0 µM) 94.7% (active).

For the compound `O=[N+]([O-])/C(C(Cl)=C(Cl)Cl)=C(/Sc1ccccc1)N1CCCCC1`, the growth inhibition is, setting by setting: under setting [1], -3%; under setting [2], 96% (active); (at 50.0 µM) 77.9% (active).

Consider `Cc1cc(Cl)ccc1C(=O)c1ccc2ccccc2c1C(=O)O`, for which the growth inhibition under setting [1] was -36%, the growth inhibition under setting [2] was 52% and the growth inhibition (at 50.0 µM) was 78.8% (active).

On to `CCCC(C)c1ccc(O)cc1` (configuration not stated), for which the growth inhibition runs as follows: under setting [1], 2%; under setting [2], 39%; (at 50.0 µM) 91.7% (active).

For `c1cc2c3c(c1)[I+]c1cccc(c1-3)[I+]2`, the growth inhibition runs as follows: under setting [1], 64%; under setting [2], 88% (active); (at 50.0 µM) 55.9%.

Consider `CCOC(=O)/C=C(\NC1CC(OC2C[C@](O)(C(C)=O)Cc3c(O)c4c(c(O)c32)C(=O)c2c(OC)cccc2C4=O)OC(C)C1O)C(=O)OCC` (some centres not stated), for which the growth inhibition under setting [1] is 34%, the growth inhibition under setting [2] was 96% (active) and the growth inhibition (at 50.0 µM) was 87.5% (active).

As for `O=C1c2sccc2-c2cccc3cccc1c23` (tested in a mixture with another compound), the growth inhibition under setting [1] was 86% (active), the growth inhibition under setting [2] is 98% (active) and the growth inhibition (at 50.0 µM) was 95% (active).

Source of the values: PubChem BioAssay (NCI).
